Growth data for 14 compounds are collected here from PubChem BioAssay (NCI).

Some test systems named below: EKVX NSCLC; SN12C renal; UO-31 renal; TK-10 renal; ACHN renal; CAKI-1 renal; A498 renal; CCRF-CEM leukemia; MOLT-4 leukemia; SR leukemia.
Holding throughout (assay): NCI-60 one-dose screen, 48 h (100 = growth as untreated, 0 = no growth, -100 = all killed)
Holding throughout (settings): 10 µM unless noted

About 83,000 compounds went through this panel and 20% of them were active in at least one assay; those are over-represented in the sample as a whole.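 For each line, cells grew in 96-well plates with the test compound present at a single concentration for 48 hours.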 A number with no mark means an inactive call. Calls of active or inactive are those of the source. Rule for the calls: active = growth percent below 10; inactive = the rest.

As for `O=C1c2ccccc2C(=O)c2c1ccc1[nH]c(CCl)nc21`, the growth was 72.5% in the assay with EKVX NSCLC; -1.77% (active) in the assay on SN12C renal; 22.7% in the assay on UO-31 renal; 30.9% with TK-10 renal; 10.7% with ACHN renal; 7.26% (active) with CAKI-1 renal. Moreover, the growth is 16.3% in the assay on A498 renal, -12.5% (active) with CCRF-CEM leukemia and -2.42% (active) in the assay with MOLT-4 leukemia.
On to `CCOC(=O)c1c(C=O)nc2ccccc2c1/C=C/c1ccc(Cl)cc1`, for which the growth in the assay with EKVX NSCLC is 81.6%; in the assay with SN12C renal, 96.7%; in the assay on UO-31 renal, 72.7%; in the assay on TK-10 renal, 122%; in the assay with ACHN renal it was 89.1%; in the assay on CAKI-1 renal, 89.6%. Moreover, the results for the growth in the assay with A498 renal, with CCRF-CEM leukemia and with MOLT-4 leukemia were 103%, 76.6% and 78.9%, respectively.
Regarding `O=C(Nc1ccc(Br)cc1F)c1cc(I)ccc1O`, the growth in the assay with EKVX NSCLC is 43.8%; with SN12C renal it was 5.88% (active); in the assay on UO-31 renal it was 2.04% (active); in the assay with TK-10 renal it was 12.9%; with ACHN renal it was 6.1% (active); with CAKI-1 renal, -16.8% (active). For the same compound, the growth is -40.9% (active) in the assay with A498 renal, 11.9% in the assay on CCRF-CEM leukemia and 6.68% (active) in the assay on MOLT-4 leukemia.
Take `O=c1oc2ccc(I)cc2c(=O)n1-c1ccc(Br)cc1F`: the growth was 7.21% (active) in the assay on EKVX NSCLC; 0.636% (active) with SN12C renal; 5.6% (active) with UO-31 renal; 0.987% (active) in the assay on TK-10 renal; 1.01% (active) in the assay with ACHN renal; -17.8% (active) with CAKI-1 renal. Besides, the growth with A498 renal was -62.2% (active); in the assay on CCRF-CEM leukemia, 8.26% (active); with MOLT-4 leukemia, 3.69% (active).
With `Cn1cc([C@@H]2Nc3ccc4[nH]ncc4c3[C@H]3[C@H]4CCC(C4)[C@H]32)c(C(F)(F)F)n1`, the growth was 67.1% in the assay with EKVX NSCLC; 50.6% in the assay on SN12C renal; 49.6% with UO-31 renal; 65.6% in the assay with TK-10 renal; 50.5% in the assay with ACHN renal; 35.3% in the assay on CAKI-1 renal. The figures for the growth in the assay with A498 renal, with CCRF-CEM leukemia and with MOLT-4 leukemia were 8.35% (active), 27.6% and 29.4%, respectively.
As to `CN1CCN(Cc2ccc(C(=O)Nc3cncc(C#Cc4cnc(N)c5ccccc45)c3)cc2C(F)(F)F)CC1`, the growth in the assay on EKVX NSCLC was -8.85% (active); in the assay on SN12C renal, -81.7% (active); with UO-31 renal it was -90.7% (active); with TK-10 renal, -70.1% (active); in the assay on ACHN renal, -76.1% (active); with CAKI-1 renal, -91.4% (active). Besides, the growth in the assay on A498 renal is -62.9% (active); with CCRF-CEM leukemia it was 0.702% (active); with MOLT-4 leukemia it was -30% (active).
In the case of `COC(=O)[C@H](NC(=O)C1(C)CCC[C@]2(C)[C@H]3C[C@H]4C(C(C)C)=C[C@]3(CC[C@@H]12)[C@@H]1C(=O)CCC(=O)[C@@H]14)C(C)C` (some centres not stated), the growth with EKVX NSCLC was 94.9%; in the assay on SN12C renal it was 99.8%; in the assay on UO-31 renal it was 90.7%; with TK-10 renal, 127%; with ACHN renal, 100%; in the assay with CAKI-1 renal it was 88.4%. Besides, the growth with A498 renal is 110%; with CCRF-CEM leukemia, 104%; in the assay on MOLT-4 leukemia, 102%.
Regarding `O=C(Nc1ccc(Br)cc1F)c1cc(F)ccc1O`, the growth in the assay on EKVX NSCLC was 7.73% (active); in the assay with SN12C renal, 3.29% (active); with UO-31 renal, 6.93% (active); with TK-10 renal, 3.6% (active); in the assay with ACHN renal, 1.78% (active); with CAKI-1 renal, -16.7% (active). Besides, the growth in the assay with A498 renal was -68.8% (active); in the assay with CCRF-CEM leukemia, 7.49% (active); in the assay with MOLT-4 leukemia, 0.344% (active).
As to `O=C1CCC(N2C(=O)c3cccc(NCCCCCCOc4ccc(Nc5nccc(Nc6ccccc6)n5)cc4)c3C2=O)C(=O)N1` (configuration not stated), the growth with EKVX NSCLC is 77.3%; with SN12C renal, 79%; in the assay on UO-31 renal, 77.8%; with TK-10 renal, 108%; in the assay on ACHN renal, 74.8%; in the assay on CAKI-1 renal, 63.8%. Besides, the growth with A498 renal is 74.6%; in the assay with CCRF-CEM leukemia, 66.1%; with MOLT-4 leukemia it was 55.2%; in the assay with SR leukemia, 68.5%.
On to `Fc1ccc(Oc2ccc(Nc3ncnc4onc(-c5ccccc5)c34)cc2)cc1`, for which the growth in the assay on EKVX NSCLC is 98.9%; in the assay on SN12C renal, 84.1%; in the assay on UO-31 renal, 52.3%; with TK-10 renal, 102%; in the assay with ACHN renal, 99.8%; in the assay on CAKI-1 renal it was 93.5%. Moreover, the growth with A498 renal was 67%; in the assay with CCRF-CEM leukemia it was 62.9%; in the assay on MOLT-4 leukemia, 88.7%; in the assay on SR leukemia, 102%.
With `O=C(/C=C/c1ccc(C(F)(F)F)cc1)c1ccc(Nc2nc(NCCO)nc(N3CCOCC3)n2)cc1`, the growth with EKVX NSCLC was 65.4%; in the assay on SN12C renal, 71.5%; in the assay with UO-31 renal, 48%; in the assay on TK-10 renal it was 81.8%; in the assay with ACHN renal, 36.5%; with CAKI-1 renal it was 53.1%. The growth is 98% in the assay with A498 renal, 10.3% in the assay with CCRF-CEM leukemia, 5.76% (active) in the assay on MOLT-4 leukemia and 19% with SR leukemia.
In the case of `CC(C)c1ccc(S(=O)(=O)NC(=O)NC2CCCC2)cc1`, the growth was 98.1% in the assay on EKVX NSCLC; 97.1% in the assay with SN12C renal; 95.4% in the assay with UO-31 renal; 101% with TK-10 renal; 103% in the assay with ACHN renal; 96.7% in the assay on CAKI-1 renal. Moreover, the growth in the assay on A498 renal was 102%; with CCRF-CEM leukemia it was 98%; in the assay on MOLT-4 leukemia it was 94.6%; with SR leukemia it was 95.6%.
For `O=C(Nc1ccc(N2CCNCC2)cc1)c1[nH]ncc1Nc1cc(C2CC2)ncn1`, the growth with EKVX NSCLC is 69.8%; in the assay on SN12C renal, 44.7%; in the assay on UO-31 renal it was 34.1%; with TK-10 renal, 56.3%; in the assay with ACHN renal, 21.4%; in the assay with CAKI-1 renal, 27.5%. Further, the growth is 51.1% in the assay with A498 renal, 30% with CCRF-CEM leukemia, 15.1% in the assay on MOLT-4 leukemia and 5.95% (active) in the assay with SR leukemia.
Take `CCCCC1CCc2cccc3c(SCC(=O)N(C)c4ccc(Cl)cc4)cc[n+]1c23` (configuration not stated): the growth with EKVX NSCLC was 125%; in the assay on SN12C renal, 104%; in the assay on UO-31 renal, 103%; with TK-10 renal it was 109%; in the assay on ACHN renal it was 105%; in the assay with CAKI-1 renal, 99.1%. For the same compound, the growth was 114% in the assay on A498 renal, 108% with CCRF-CEM leukemia, 98.7% with MOLT-4 leukemia and 101% in the assay with SR leukemia.
